# Measured values reported in PubChem BioAssay AID1745849 (National Center for Advancing Translational Sciences (NCATS), 2022).
# About 320 (15%) of roughly 2,100 compounds were called active. Roughly 52% stayed inconclusive and do not appear here. Some of the results follow. A number with no mark means an inactive call. Calls come from the whole dose curve; as a rule, active = well fitted cell-killing curve with a large enough effect; inconclusive = small, poorly fitted or top-dose-only effect, or effect the other way; inactive = flat fitted curve, though single readings scatter.
# Test: Viability Counterscreen for CMV-Luciferase Assay of Inhibitors of ATXN expression; note: nearly all actives have a fitted effect of over 55% in size
# Settings: HEK-293 CMV-luciferase cells viability, protease fluorescence, 24 h; activity change, negative = cytotoxicity: at the top concentration
# Text: PI: Daniel Scoles Ph.D. University of Utah School of Medicine, Salt Lake City, Utah MLPCN Grant: NS073009 Spinocerebellar ataxia type 2 (SCA2) is a multisystem neurodegenerative disease caused by a dominantly acting mutation leading to expansion of a polyQ domain in the ataxin-2 protein (ATXN2). SCA2 patients develop progressive ataxia and later lose function in other neuronal systems. Prominent parkinsonian signs develop in some patients. Like many neurodegenerative disorders, no symptomatic or disease-modifying treatments are known. The primary objective of the proposed research is to identify compounds inhibiting ATXN2 expression and to test them for efficacy in SCA2 mouse models. We have developed a cell-based assay paired with an in vivo mouse model using identical luciferase expression constructs. This approach takes advantage of an ATXN2-luciferase transgene, with the luciferase gene flanked by the upstream and downstream portions of the ATXN2 gene. Here we describe a 5-7 dose quantitative high thoroughput screen (qHTS) for compounds lowering ATXN2 expression. We screened the NIH Molecular Libraries Small Molecule Repository (MLSMR) and NCGC's mechanistically annotated (MIPE) and drug repurposing (NPC) collections of compounds for lowering expression of an ATXN2-luciferase reporter in HEK-293 cells. The assay is a multiplexed cell viability assay to ensure target reduction in the absence of cytotoxicity. Secondary qHTS assays included a CMV-luciferase reporter expressed in HEK-293 cells as well as a biochemical assay using recombinant luciferase to detect inhibitors of the reporter enzyme. Compounds that inhibit ATXN2 expression but is not cytotoxic were selected for confirmatory and secondary screens.
# PROTOCOL TABLE (as described by Inglese J, Shamu CE and Guy RK. 2007) SEQUENCE No. (e.g., 1, 2, 3, etc.); […] (e.g., Cells, Incubation, Reagent, etc.); VALUE; DESCRIPTION. 1; Cells; 4 uL; white, solid bottom, 1536-well Greiner assay plate. 2; Incubation; 2 hr; 37 degree C in 5% humidified CO2. 3; Compounds; 23 nL; Kalypsis pintool (Wako USA) equipped with a 1536-well pin head. 4; Incubation; 24 hr; 37 degree C in 5% humidfified CO2. 5; Reagent; 1 uL; Gly-Phe-7-Amino-4-trifluoromethylcoumarin. 6; Incubation; 30 min; 37 degree C in 5% humidfified CO2. 7; Detection; Fluorescence; Viewlux plate reader (PerkinElmer). 8; Reagent; 3 uL; SteadyGlo luciferase solution (Promega). 9; Incubation; 5 min; room temperature. 10; Detection; Luminescence; ViewLux plate reader (PerkinElmer). NOTES (numbers refer to Sequence numbers above) 1. HEK-293 cells expressing CMV-luciferase reporter (designated as SC cells) were suspended in phenol-red free DMEM and dispensed in assay plates using a Multidrop Combi dispenser (Thermo Fisher Scientific). 2. Assay plates were incubated. Evaporation was prevented by covering assay plates with metal lids containing holes to allow gas diffusion. 3. Compounds were added in a dose response manner with the final concentrations of 57, 11.4, 2.28, 0.46, 0.091, 0.018, 0.0037 uM. Vehicle-only plates, with DMSO being pin-transferred to columns 5-48, were inserted uniformly at the beginning and the end of each library to monitor and record any shifts in assay performance. 5. 125 uM Gly-Phe-7-Amino-4-trifluoromethylcoumarin (MP Biomedicals) working concentration was used at a final concentration of 25 uM. 7. To assess cell viability; the assay plates were read using the ViewLux high-throughput CCD imager (PerkinElmer), wherein single end-point fluorescence measurement was acquired (excitation 405/10; emission 540/25 nm). 8. Detection reagent SteadyGlo Luciferase (Promega) was added to the assay plate. 10. Luminescence is then measured on the ViewLux imager equipped with a clear emission filter using a 2 sec exposure. […]
# % is set by controls: 0 for no effect and ±100 for the full control effect; potency is the fitted concentration of half-maximal effect.
SMILES,"activity change, negative = cytotoxicity",Potency
CS(=O)(=O)Nc1cccc(NC(=O)c2cccc3c(-c4cccc(C(N)=O)c4)coc23)c1,–,17.8 µM (active)
O=C(N/N=C(\Cc1ncc[nH]1)c1ccccc1)c1cccnc1,-16.1%,–
COc1cc(C=CC(=O)c2cc(OC)c(OC)c(OC)c2)cc(OC)c1OC,–,10 µM (active)
COc1ccccc1OCCN1CSC(=S)N(C)C1,–,11.2 µM (active)
CC(C)COc1cccc(C(=O)N(CC(=O)Nc2ccccc2C(F)(F)F)Cc2ccco2)c1,-29%,–
NC1=NC[C@H](Cc2ccccc2)N1CCCCC1CCCCC1,-3.06%,–
CCn1c(C)cc(C(=O)CN2C(=O)c3ccccc3S2(=O)=O)c1C,-1.67%,–
COC(=O)C(Cc1ccc(O)cc1)NC(=O)C(C)Oc1ccccc1 (centres undefined),-14.5% [at 57.5 µM],–
O=c1c2ccc(Cl)cc2nc(-c2cccc(C(F)(F)F)c2)n1O,–,10 µM (active)
COc1cc2nc(CN(C)Cc3ccc(SC)cc3)[nH]c(=O)c2cc1OC,-19% [at 57.5 µM],–
COc1cc(NS(=O)(=O)c2ccc(N/C=C(\C#N)c3nc4cc(Cl)ccc4o3)cc2)nc(OC)n1,–,14.1 µM (active)
Cc1ccc(F)cc1-c1cc2nc(NCCCN(C)C)n(C)c(=O)c2s1,-13.1% [at 57.5 µM],–
COc1ccc(Cl)cc1C(=O)Nc1ccccc1N1CCN(C(=O)C(C)C)CC1,-29.9% [at 57.5 µM],–
Cc1sc2nc(CN3CCCC3)nc(N3CCC(C(N)=O)CC3)c2c1C,-6.87% [at 57.5 µM],–
COc1ccc(NS(=O)(=O)c2ccc(C(=O)Nc3c(C)n(C)n(-c4ccccc4)c3=O)cc2)cc1,6.71%,–
O=C(CN1C(=O)C2CCCCC2C1=O)Nc1nc(-c2ccccn2)cs1 (centres undefined),–,17.8 µM (active)
Cc1nc2ncnn2c(N2CCN(c3cccc(C(F)(F)F)c3)CC2)c1C,5.69%,–
Cn1c2c(c(=O)[nH]c1=O)C(c1cccc(O)c1)C1=C(N2)c2ccccc2C1=O (centres undefined),–,11.2 µM (active)
CCCCC1C(=O)CC[C@H]2[C@@H]1CC(=O)[C@@H]2C/C=C\CCCC(=O)O (some centres undefined),-4.83%,–
Cc1ccc(C)c(S(=O)(=O)N2CCN(c3ncnc4sccc34)CC2)c1,-8.19%,–
CN(CC(=O)Nc1ccc(Cl)c(C(F)(F)F)c1)C(=O)c1cccnc1Sc1ccccc1,11.2% [at 57.5 µM],–
CN(C)CCC(c1ccc(Br)cc1)c1ccccn1 (centres undefined),-13.2% [at 57.5 µM],–
CN(C)c1nc(N/N=C/c2c[nH]c3ccccc23)nc(N2CCOCC2)n1,0.442%,–
CCC(C)(C)c1ccc(Oc2ccc(N)cc2)cc1,26.6% [at 57.5 µM],–
CCOC(=O)c1cnc2ccc(OC)cc2c1Nc1ccc(N2CCN(C)CC2)cc1,-29.6% [at 57.5 µM],–

SMILES,"activity change, negative = cytotoxicity",Potency
O=C(Nc1nc(-c2ccccn2)cs1)Nc1ccc(F)cc1F,–,11.2 µM (active)
Cc1ccc2c(c1)-c1c(cnn1CC(=O)N1CCCN(Cc3ccccc3F)C1)CO2,-15%,–
COc1ccc(O)c(/C=N/NC(=O)c2ccc(N3CCCC3=O)cc2)c1,-7.9% [at 57.5 µM],–
CC(C)(C)c1ccc(OCCn2nc(C(=O)O)c3ccccc3c2=O)cc1,-4.92% [at 57.5 µM],–
O=C(NC1CCN(Cc2ccccc2)CC1)c1cccc(S(=O)(=O)Nc2ccc(SC(F)F)cc2)c1,-17.8% [at 57.5 µM],–
Cc1onc(-c2ccccc2)c1C(=O)N/N=C/c1c[nH]c2ccccc12,-2.59% [at 57.5 µM],–
Cc1ccc(Nc2c(-c3ccccn3)nc3cc(C)ccn23)cc1,–,3.55 µM (active)
CCCC(=O)NC(c1ccc(C(C)C)cc1)c1ccc2cccnc2c1O (centres undefined),-20.8%,–
NC(Cc1ccc(C(F)(F)F)cc1)c1csc(Nc2nccc(C(F)(F)F)n2)n1 (centres undefined),-0.88%,–
O=C(Nc1cccnc1)C1Cc2c(-c3ccc4c(c3)OCO4)ccnc2O1 (centres undefined),-12.2%,–
Cc1ccc(NS(=O)(=O)c2cc3c4c(cccc4c2)C(=O)NC3=O)cc1C,-14.4%,–
O=C(N/N=C/c1ccccc1O)/C(=C/c1ccccc1)CCO,-7.96%,–
CCn1c2ccccc2c2cc(/C=N/n3cnnc3)ccc21,-23.3%,–
CCC(CC)C(=O)c1c[nH]c(C(=O)NCc2ccccn2)c1,3.69% [at 57.5 µM],–
Nn1cnnc1N/N=C/c1cc(Br)cc(Br)c1O,9.75%,–
O=C(Nc1ccc(N2CCN(C(=O)c3ccco3)CC2)c(Cl)c1)c1c(F)c(F)c(F)c(F)c1F,-27.5% [at 57.5 µM],–
CCN1CC2=C(OC(N)=C(C#N)C2c2cccs2)/C(=C\c2cccs2)C1 (centres undefined),-7.9%,–
CCCOc1ccc(C(=O)C(CN2CCOCC2)c2ccccc2)cc1 (centres undefined),–,25.1 µM (active)
NNC(=O)c1sc2cc(C(F)(F)F)cnc2c1-c1cccs1,-26.2% [at 57.5 µM],–
O=S(=O)([N-]c1nc2ccccc2nc1-[n+]1ccc(Cc2ccccc2)cc1)c1ccc(Br)s1,–,3.55 µM (active)
O=C(Nc1nc(-c2ccccn2)cs1)c1cc(Cl)ccc1[N+](=O)[O-],–,3.16 µM (active)
Cc1cc(Cl)c(C(=O)Nc2cccc(C(F)(F)F)c2)c(C)n1,-12.7% [at 57.5 µM],–
Cn1c(/C=C/c2cccc([N+](=O)[O-])c2)c([N+](=O)[O-])c(=O)n(C)c1=O,–,14.1 µM (active)
Cn1c(=O)c2c(nc(CN3CCN(Cc4ccccc4)CC3)n2Cc2ccc(Cl)cc2)n(C)c1=O,–,25.1 µM (active)
